From PubChem
This is a sample that favours compounds with a hit; in the whole collection about 2.6% have one here.
KCNH2 3.1 block: blocks the human KCNH2 3.1 channel isoform; 340,000 compounds, 0.95% hits; activity change, % (tested at about 1.8 µM); U2OS KCNH2 3.1, thallium flux FluxOr; stronger effect = lower value;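 active = maximum activity change below -70%; inconclusive = maximum activity change from -70% to -50%; inactive = maximum activity change above -50%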;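 also: thallium influx rate constant from kinetic fluorescence after stimulation buffer; % is scaled to controls: 0 for no effect and ±100 for the full control effect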
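Steps: virus added to U2OS suspension (4 h, RT, dark); medium with 10% FBS added, cells plated, 37 C overnight; FluxOr/Red40 loading buffer 45 min RT; stimulation buffer, 2 min kinetic read; rate constant normalized.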
TRPV1 PAM: enhances activation of the human vanilloid receptor TRPV1; Q8NER1; TRPV1-expressing cells, Fluo-8 calcium influx, capsaicin EC20 potentiation; potentiation, % at 8.33 µM; 320,000 compounds, 0.02% hits; AID 540277; in the data active = potentiation above about 80%; inconclusive = between about 30% and that limit; also: 0% is about no effect
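TRPV1-expressing cells were cultured overnight at 35.5C and loaded with Fluo-8 calcium dye for 40 to 90 min at room temperature. After a 10 s baseline, compound was added and calcium influx was read kinetically for 3 min (ex 480/em 520 nm).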
ClpP mod: qHTS Assay for Activators of ClpP; ATP-dependent Clp protease proteolytic subunit (Bacillus subtilis (strain 168)), P80244; purified B. subtilis ClpP, FRET peptide cleavage, 20 min; Potency, µM (titrated, usually from 57.5 µM), for the others: at the highest dose activity change, negative = active; 340,000 compounds, 1.9% hits; active = well fitted falling curve with a large enough effect; inconclusive = small, poorly fitted or top-dose-only effect; inactive = no such curve, though single readings can be large or run the other way; also: potency is read from the fitted curve at half-maximal effect; the source files actives as falling curves though it sought activators and does not explain the sign; nearly all actives have a fitted effect of over 65% in size
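Purified B. subtilis ClpP, 10 microg/mL final in Tris/HCl pH8 with KCl, BSA, glycerol and Tween-20, cleaved an Abz/nitrotyrosine-quenched decapeptide. Fluorescence (ex 320, em 430) was read at 0 and 20 min at room temperature. Delta was normalized to 5.8 microM ADEP and DMSO/no-enzyme controls.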
TRPV1 ag: agonists of human vanilloid receptor 1 (TRPV1); Q8NER1; TRPV1-expressing cells, Fluo-8 calcium influx, agonist mode; activation, % at 8.33 µM; 320,000 compounds, 0.19% hits; AID 540275; in the data active = activation above about 80%; inconclusive = between about 30% and that limit; also: 0% is about no effect
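Cells expressing TRPV1 were dye-loaded with Fluo-8 and read kinetically: 10 s baseline, 3 min after compound (agonist portion), then 2 min after EC20 capsaicin (allosteric enhancer portion). Calcium-bound dye fluorescence at 480/520 nm.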
p53 reactivation: re-activators of mutant p53; H1299 p53-A138V BP100-luciferase reporter, luminescence, 24 h; Potency, µM (titrated, usually from 92.2 µM), for inactives: at the highest dose activity change, positive = activation, most hits filed as activators; 320,000 compounds, 0.063% hits; active = well fitted activation curve with a large enough effect; inconclusive = small, poorly fitted or top-dose-only effect; inactive = no such curve, though single readings can be large or run the other way; also: potency is read from the fitted curve at half-maximal effect; % of control where 0% means no effect; nearly all actives have a fitted effect of over 45% in size
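p53-null H1299 cells stably carrying temperature-sensitive p53-A138V and a BP100-luciferase reporter were pinned with compounds (4-point, 1:5 series) and held 24 hrs at 37 deg C. Luminescence was read 10 min after detection reagent.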
KCNH2 WT inh: KCNH2 (human, wildtype) channel inhibition. Q12809. U2OS, BacMam KCNH2, thallium flux FluxOr; stronger effect = lower value. activity change, % at 1.84 µM. 340,000 compounds, 0.37% hits;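 active = maximum activity change below -70%; inconclusive = maximum activity change between -70% and -50%; inactive = maximum activity change above -50%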; also: % is scaled to controls: 0 for no effect and ±100 for the full control effect
Target sequence (Q12809 whole entry, looked up): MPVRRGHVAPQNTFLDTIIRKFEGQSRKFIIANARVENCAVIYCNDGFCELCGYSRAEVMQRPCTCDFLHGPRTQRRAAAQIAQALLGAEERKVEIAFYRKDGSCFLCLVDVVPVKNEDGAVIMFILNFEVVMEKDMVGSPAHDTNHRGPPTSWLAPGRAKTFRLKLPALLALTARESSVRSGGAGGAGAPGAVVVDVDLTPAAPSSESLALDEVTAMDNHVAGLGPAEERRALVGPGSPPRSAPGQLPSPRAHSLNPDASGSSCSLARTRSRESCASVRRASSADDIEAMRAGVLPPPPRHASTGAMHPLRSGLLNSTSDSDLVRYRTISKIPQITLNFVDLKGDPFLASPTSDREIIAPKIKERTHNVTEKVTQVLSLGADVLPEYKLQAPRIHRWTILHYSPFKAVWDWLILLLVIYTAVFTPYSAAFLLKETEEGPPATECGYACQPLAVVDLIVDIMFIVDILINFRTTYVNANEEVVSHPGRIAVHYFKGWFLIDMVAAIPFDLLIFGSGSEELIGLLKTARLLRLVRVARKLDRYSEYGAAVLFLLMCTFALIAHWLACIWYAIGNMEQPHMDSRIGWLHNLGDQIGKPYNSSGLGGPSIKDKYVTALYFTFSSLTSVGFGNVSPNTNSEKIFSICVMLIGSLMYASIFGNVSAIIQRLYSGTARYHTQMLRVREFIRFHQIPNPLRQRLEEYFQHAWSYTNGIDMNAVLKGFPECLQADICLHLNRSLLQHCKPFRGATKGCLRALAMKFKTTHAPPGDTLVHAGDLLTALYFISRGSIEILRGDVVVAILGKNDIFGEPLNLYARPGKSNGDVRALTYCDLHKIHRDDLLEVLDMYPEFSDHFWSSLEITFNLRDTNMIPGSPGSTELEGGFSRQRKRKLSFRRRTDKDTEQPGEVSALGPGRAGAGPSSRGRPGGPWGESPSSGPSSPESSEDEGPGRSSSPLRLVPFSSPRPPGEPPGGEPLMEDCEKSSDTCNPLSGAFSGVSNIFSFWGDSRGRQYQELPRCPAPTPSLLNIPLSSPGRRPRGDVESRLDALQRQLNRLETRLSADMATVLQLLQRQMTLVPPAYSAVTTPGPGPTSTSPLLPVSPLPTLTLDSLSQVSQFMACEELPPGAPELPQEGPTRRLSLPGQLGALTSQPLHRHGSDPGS
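U2OS cells transduced with wild-type KCNH2 virus are loaded with FluxOr dye for 45 min, and thallium flux is measured in kinetic reads before and after stimulation buffer. Rate constants are normalized to DMSO controls.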
Starred values were filed as active, the others as inactive; ? = inconclusive; . = no result shown.

SMILES | KCNH2 3.1 block | TRPV1 PAM | ClpP mod | TRPV1 ag | p53 reactivation | KCNH2 WT inh
CCN1CCCC1CNc1ncnc2c1[nH]c1ccc(Cl)cc12 (stereo not drawn) | -110.4* | 4.0 | -25.7% | -4.3 | ? | -112.3*
NS(=O)(=O)c1ccc(NC(=O)c2ccc3c(c2)CCCC3)cc1 | 8.3 | -4.8 | -10.0% | 91.7* | 24.8% | 13.5
CCN(CC)C(=O)c1cn(C)c(=O)c2cc(OC)c(OC)cc12 | -197.6* | -0.9 | -24.0% | 1.7 | 5.3% | 4.4
CCCN(CCC)CCNC(=O)Cn1cnc2sc(C)c(S(=O)(=O)N3CCN(c4ccccc4OC)CC3)c2c1=O | . | . | -3.8% | . | . | .
CCCCCOC(=O)Cc1c(O)c2ccccc2[nH]c1=O | 1.6 | 1.4 | 15.8µM* | 2.6 | 1.9% | -2.3
CC(=O)c1cccc(NC(=O)CCCN2C(=O)COc3ccc(C)cc32)c1 | . | . | -4.0% | . | . | .
COc1cc2[nH]c(=O)n(CCCCCC(=O)NCCCN3CCCC3=O)c(=O)c2cc1OC | 16.4 | . | 28.2µM* | . | 5.0% | -5.7
COc1ccc(C(=O)N/N=C(\C)Cn2nc([N+](=O)[O-])cc2C)cc1 | 0.7 | ? | 11.2µM* | -10.1 | 4.5% | -0.3
CN1CCN(S(=O)(=O)c2cccc(C(=O)N(C)C(c3ccccc3)c3ccccc3)c2)CC1 | -75.4* | -23.6 | -4.2% | 13.0 | -0.8% | 10.9
COc1c(C)oc2cc(O)ccc2c1=O | 7.6 | 0.8 | 17.8µM* | 1.8 | -3.6% | 4.8
Cc1cccc(C(O)c2ncc(-c3ccc(F)cc3)[nH]2)c1C (stereo not drawn) | . | . | 0.4% | . | . | .
Clc1ccc(/C=C/c2ccncc2)cc1Cl | . | . | 4.3% | . | . | .
COCCCNC(=O)c1nn(-c2ccc(C)cc2)nc1CO | . | . | 14.1µM* | . | . | .
COC(=O)[C@@]12C[C@@H](CC(=O)NCCC(C)C)C(=O)N(Cc3cccc4ccccc34)C1=CCC(C)(C)C2 | . | . | 1.5% | . | . | .
CCN(CC)S(=O)(=O)c1ccc2c(c1)N(CC(=O)Nc1ccc(C)cc1C)C(=O)C1CCCN21 (stereo not drawn) | . | . | 27.6% | . | . | .
CCN1CCCC1Cn1cnc2c([nH]c3ccc(C)cc32)c1=O (stereo not drawn) | -9.9 | . | 2.5% | . | -5.1% | 19.1
COC(=O)c1sc2ncccc2c1OCc1c(Cl)cccc1Cl | -0.1 | 19.6 | -22.6% | 1.9 | 1.5% | 0.0
CCN(CC)CCN(C(=O)/C=C/c1cccs1)c1nc2ccc(Cl)cc2s1 | -99.9* | -7.9 | -1.2% | -1.2 | 16.4% | -148.7*
COc1cc2c(=O)n(CC3CCCO3)c(=O)n(CC(=O)Nc3ccccc3)c2cc1OC (stereo not drawn) | -8.0 | ? | 3.7% | 0.6 | . | -4.2
CN(C(=O)c1cccs1)c1ccccc1C(=O)O | -5.2 | -17.0 | 20µM* | 1.8 | -3.6% | -0.1
CCOc1cc(-c2ccccc2)nc2c1CN(S(=O)(=O)c1ccc(C)cc1)C(c1cccc(Cl)c1)C2 (stereo not drawn) | . | . | 0.6% | . | . | .
CCCCNC(=O)OCC(CC)NC(=O)OC(C)C (stereo not drawn) | -6.9 | -5.3 | 28.2µM* | 6.8 | -11.3% | -1.3
CCCOc1ccc(-c2nc(C#N)c(N3CCC(C(N)=O)CC3)o2)cc1 | -6.2 | -0.6 | 14.1µM* | ? | -13.3% | 22.8
CCN(CC(=O)NC1CC1)S(=O)(=O)c1ccccc1 | 1.8 | -9.9 | -0.2% | -4.5 | -9.1% | -3.9
COc1ccc(C2C3=C(CC(C)(C)CC3=O)Nc3c2c(=O)n(C)c(=O)n3C)cc1OC (stereo not drawn) | 10.0 | 2.1 | 1.9% | -0.8 | 0.1% | -15.6
CN(/N=C/c1ccc(-c2ccc([N+](=O)[O-])cc2)o1)c1ccccc1 | -71.6* | 11.6 | . | 13.7 | . | -37.6
CCC(=O)Nc1cccc(C(=O)/C=C/c2ccccc2)c1 | -12.7 | 2.3 | 15.8µM* | 18.9 | -11.4% | -3.5
CCCc1cc(=O)oc2cc(C)c3c(C)coc3c12 | -12.0 | -5.3 | ? | 19.7 | -3.1% | -0.6
